In assay [1] the target is Progesterone receptor (Homo sapiens) (UniProt P06401). Description: qHTS assay to identify small molecule agonists of the progesterone receptor (PR) signaling pathway (AID 1346784; calls by dose curve; note: nearly all actives have a fitted effect of over 30% in size). The method, boiled down:
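Fluorescence from LiveBLAzer B/G FRET substrate cleavage (2 hr, RT) reported PR activation in PR-UAS-bla HEK 293T cells treated 16 hr at 37C/5% CO2 with compounds; medium contained 2% charcoal-stripped FBS.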

Assay [2] shares this target. Nature of the assay: qHTS assay to identify small molecule antagonists of the progesterone receptor (PR) signaling pathway (AID 1346795; active = well fitted inhibition curve with a large enough effect in the signal ratio in the repeat runs, not every such curve was filed as active; the % refers to the signal ratio; note: potency is the fitted concentration of half-maximal effect). The method, boiled down: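 Fluorescence intensity measured 2 hr after adding beta-lactamase FRET substrate to PR-UAS-bla HEK293T cells that had been co-treated 16 hr with compound and 1 nM R5020 (final concentration) in 2% charcoal-stripped FBS.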

A short description of assay [3]: qHTS assay to identify small molecule antagonists of the TGF-beta/Smad signaling pathway - cell viability counter screen (AID 1346824). Note: nearly all actives have a fitted effect of over 50% in size. Note: potency is the fitted concentration of half-maximal effect. The method, boiled down: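 SBE-bla HEK 293T cells, incubated overnight, then compound plus 0.25 ng/mL TGF-beta1 (stock added) for 5 hr at 37 C. Viability was read in the same wells by CellTiter-Glo luminescence after 30 min at room temperature.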

The nature of assay [4]: qHTS assay to identify small molecule agonists of the TGF-beta/Smad signaling pathway - cell viability counter screen (AID 1346829). For activity change, negative = cytotoxicity: top concentration of the series differs between compounds. Note: nearly all actives have a fitted effect of over 45% in size. Note: potency is the fitted concentration of half-maximal effect. The method, boiled down:
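Same-well cytotoxicity: CellTiter-Glo added after the 2 hr room-temperature beta-lactamase substrate step, luminescence measured 30 min later; cells had 5 hr of compound at 37 C.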

The nature of assay [5]: qHTS assay to identify small molecule agonists of the TGF-beta/Smad signaling pathway (AID 1346859; active = well fitted activation curve with a large enough effect in the signal ratio in the repeat runs, not every such curve was filed as active; the % refers to the signal ratio; note: series mostly up to about 77 µM). The method, boiled down:
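After overnight seeding, SBE-bla HEK 293T cells are dosed with compounds in DMSO and kept 5 hr at 37 C, 5% CO2. LiveBLAzer-type FRET substrate is then applied for 2 hr at room temperature.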

The target in assay [6] is Thyrotropin-releasing hormone receptor (Homo sapiens) (UniProt P34981). Description: qHTS assay to identify small molecule antagonists of the thyrotropin-releasing hormone receptor (TRHR) signaling pathway (AID 1346877; active = well fitted inhibition curve with a large enough effect in the repeat runs, not every such curve was filed as active; note: series mostly up to about 51 µM). The method, boiled down:
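Kinetic fluorescence (3 min, 1 s resolution) following stimulation with TRH at 1 nM final; HEK293 cells bearing human TRHR; 5 min compound preincubation at RT; concentration-response over 15 points, triplicates.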

Assay [7] has the same target. Description: qHTS assay to identify small molecule agonists of the thyrotropin-releasing hormone receptor (TRHR) signaling pathway (AID 1346891; calls by dose curve;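 note: HEK293 cells expressing TRHR with calcium dye readout; series mostly up to about 58 µM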). The method, boiled down:
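Compounds were tested as agonists at 15 concentrations, in triplicate, on TRHR-Hek293 cells; calcium-sensitive dye fluorescence was recorded for 3 min following addition.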

The nature of assay [8]: Caspase-3/7 induction in HepG2 cells by small molecules, qHTS assay (AID 1346978). Note: nearly all actives have a fitted effect of over 15% in size. The method, boiled down:
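Wild-type HepG2 cells, 2,000/well, settled 5 hr at 37 C and 5% CO2, then compound-treated for 17 hr; caspase-3/7 activity read by luminescent Caspase-Glo 3/7 after 30 min at room temperature.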

The nature of assay [9]: Caspase-3/7 induction in CHO-K1 cells by small molecules, qHTS cell viability counter screen (AID 1346979). Note: nearly all actives have a fitted effect of over 35% in size. Note: potency is the fitted concentration of half-maximal effect. The method, boiled down:
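Viability readout by fluorescence (CellTiter-Fluor) on wild-type CHO-K1 cells exposed for 16hr at 37C and 5% CO2 to compounds delivered in DMSO; reagent incubated 1hr before reading.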

Assay [10] in a line: Caspase-3/7 induction in CHO-K1 cells by small molecules, qHTS assay (AID 1346980). Note: nearly all actives have a fitted effect of over 15% in size. The method, boiled down: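 Wild-type CHO-K1 cells exposed to compounds for 17hr at 37 C, 5% CO2. Caspase-3/7 activity then measured by Caspase-Glo 3/7 luminescence after 30min at room temperature.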
For assay [11], the target named is Nuclear receptor subfamily 1 group I member 2 (Homo sapiens) (UniProt O75469). Description: Human pregnane X receptor (PXR) small molecule agonists, qHTS assay (AID 1346982). Note: nearly all actives have a fitted effect of over 35% in size. Note: potency is the fitted concentration of half-maximal effect. The method, boiled down: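 Reporter HepG2 cells expressing PXR-Luc are cultured in charcoal-stripped FBS (5%), treated with compounds for 24 hr at 37 C, and assayed by ONE-Glo luminescence after 30 min at room temperature.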
Nuclear receptor subfamily 1 group I member 2 (Homo sapiens), sequence (O75469 whole entry, looked up): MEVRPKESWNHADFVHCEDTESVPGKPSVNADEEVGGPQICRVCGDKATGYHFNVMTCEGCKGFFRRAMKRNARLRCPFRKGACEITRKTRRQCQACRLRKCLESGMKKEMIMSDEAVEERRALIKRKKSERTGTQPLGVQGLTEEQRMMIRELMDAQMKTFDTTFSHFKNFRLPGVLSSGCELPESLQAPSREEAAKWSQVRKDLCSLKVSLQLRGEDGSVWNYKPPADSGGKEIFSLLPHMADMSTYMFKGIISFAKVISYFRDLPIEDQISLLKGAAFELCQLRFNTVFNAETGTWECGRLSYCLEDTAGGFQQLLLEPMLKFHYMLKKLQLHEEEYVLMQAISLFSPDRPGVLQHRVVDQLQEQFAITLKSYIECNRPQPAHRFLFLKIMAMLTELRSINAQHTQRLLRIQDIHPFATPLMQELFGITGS

The target in assay [12] is Cytochrome P450 2C19 (Homo sapiens) (UniProt P33261). Description: Cytochrome P450 Family 2 Subfamily C Member 19 (CYP2C19) small molecule antagonists: luciferase reporter qHTS assay (AID 1671197). For activity change, negative = inhibition: series mostly up to about 120 µM. Note: nearly all actives have a fitted effect of over 65% in size. Note: potency is the fitted concentration of half-maximal effect. The method, boiled down:
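Quantitative high-throughput screen of the Tox21 library using CYP2C19 with proluciferin substrate. Reaction: NADPH regeneration, 37C, 1 h, after 10 min compound preincubation at room temperature. Readout: luminescence.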

A short description of assay [13]: qHTS assay to identify small molecule antagonists of the progesterone receptor (PR) signaling pathway - cell viability counter screen (AID 1346798). Note: series mostly up to about 92 µM; nearly all actives have a fitted effect of over 50% in size. The method, boiled down: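 CellTiter-Glo luminescence; PR-UAS-bla HEK293T, 3,000 cells/well; compound + R5020, 16 hr, 37C/5% CO2; 30 min RT before read.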
The nature of assay [14]: qHTS assay to identify small molecule agonists of the progesterone receptor (PR) signaling pathway - cell viability counter screen (AID 1346799; calls by dose curve; note: nearly all actives have a fitted effect of over 45% in size). The method, boiled down: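 In parallel with the beta-lactamase readout, cytotoxicity toward PR-UAS-bla HEK293T cells was measured by CellTiter-Glo luminescence following 16 hr compound incubation in 2% charcoal-stripped FBS medium.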

The nature of assay [15]: Human pregnane X receptor (PXR) small molecule agonists, qHTS cell viability counter screen (AID 1346977). Note: nearly all actives have a fitted effect of over 50% in size. Note: potency is the fitted concentration of half-maximal effect. The method, boiled down: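 Viability counter screen: CellTiter-Fluor signal in PXR-Luc HepG2 cells, 24hr compound exposure, 37C, 5% CO2.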
Assay [16] in a line: Caspase-3/7 induction in HepG2 cells by small molecules, qHTS cell viability counter screen (AID 1346981). Note: series mostly up to about 92 µM; nearly all actives have a fitted effect of over 30% in size. The method, boiled down:
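In this quantitative HTS counter screen, compounds delivered in DMSO were left on unmodified HepG2 cells for 16 hr at 37 C. Viability was then determined fluorometrically with CellTiter-Fluor, in parallel with caspase-3/7 induction in the same wells.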

The target of assay [17] is Cytochrome P450 2D6 (Homo sapiens) (UniProt P10635). Description: Cytochrome P450 Family 2 Subfamily D Member 6 (CYP2D6) small molecule antagonists: luciferase reporter qHTS assay (AID 1671196). For activity change, negative = inhibition: series mostly up to about 120 µM. Note: nearly all actives have a fitted effect of over 50% in size. Note: potency is the fitted concentration of half-maximal effect. The method, boiled down: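 Test chemicals meet CYP2D6 plus proluciferin substrate (10 min, RT); NADPH regenerating solution then drives turnover for 1 h. Detection reagent halts the reaction; luminescence measured after 20 min.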
Cytochrome P450 2D6 (Homo sapiens), sequence (P10635 whole entry, looked up): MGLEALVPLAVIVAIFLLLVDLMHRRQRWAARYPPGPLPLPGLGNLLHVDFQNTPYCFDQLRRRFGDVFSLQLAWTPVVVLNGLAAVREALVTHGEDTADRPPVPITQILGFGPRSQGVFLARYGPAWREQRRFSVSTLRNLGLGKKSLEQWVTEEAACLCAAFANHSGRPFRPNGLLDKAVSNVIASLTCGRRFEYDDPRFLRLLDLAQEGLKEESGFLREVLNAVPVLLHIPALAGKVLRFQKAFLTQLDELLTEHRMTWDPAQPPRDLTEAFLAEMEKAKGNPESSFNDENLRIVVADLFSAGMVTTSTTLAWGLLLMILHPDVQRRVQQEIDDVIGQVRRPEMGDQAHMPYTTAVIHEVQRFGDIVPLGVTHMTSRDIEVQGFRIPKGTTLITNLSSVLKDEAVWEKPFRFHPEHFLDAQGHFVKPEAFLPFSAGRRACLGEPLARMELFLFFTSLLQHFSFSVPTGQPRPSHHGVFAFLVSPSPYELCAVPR

The target in assay [18] is Nuclear receptor subfamily 1 group I member 2 (Rattus norvegicus) (UniProt Q9R1A7). Nature of the assay: Rat pregnane X receptor (rPXR) activation by small molecules, qHTS assay (AID 1346983). Note: nearly all actives have a fitted effect of over 20% in size. The conditions noted are these: rPXR luciferase reporter cells, One-Glo luminescence, 24 h; max activation: hits give high values. The method, boiled down:
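Cell-based rPXR activation assay: rPXR cells, 2,000 per well, rested 5hr at 37 C, then exposed to compounds in DMSO for 24 hr at 37 C. Luciferase activity read by One-Glo luminescence after 30 min at room temperature.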

Assay [19] has as its target Nuclear receptor subfamily 1 group I member 2 (Homo sapiens) (UniProt O75469). Nature of the assay: CYP3A4 induction through human pregnane X receptor (PXR) by small molecules, qHTS assay (AID 1346984). Note: nearly all actives have a fitted effect of over 40% in size. The method, boiled down: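 Induction measured in HepG2-based DPX-2 cells co-expressing human PXR and a CYP3A4 promoter-driven luciferase. After a 24-hour compound exposure, cells received CYP3A4 luciferin substrate at 3uM final for 3 hours, and light output was then recorded.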

For assay [20] the target is unchanged. Nature of the assay: Human pregnane X receptor (PXR) activation by small molecules, qHTS assay (AID 1346985). Note: nearly all actives have a fitted effect of over 40% in size. The method, boiled down:
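DPX-2 cells (HepG2 co-transfected with a PXR response element and a CYP3A4-promoter luciferase construct) were seeded at 2,000 per well, rested 5 hr at 37C, then exposed to DMSO-dissolved compounds for 24 hr. Activation was read as luciferase luminescence.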

Values without a mark were called inactive. Inconclusive results are not listed. Activity calls are given as the source filed them. Unless noted, calls come from the whole dose curve; as a rule, active = well fitted curve in the direction sought with a large enough effect in the repeat runs; inconclusive = weak or mixed curves; inactive = no such curve, though single readings can be large; an effect the other way counts as inactive or inconclusive.
% is set by controls: 0 for no effect and ±100 for the full control effect.

Thyrotropin-releasing hormone receptor (Homo sapiens), sequence (P34981 whole entry, looked up): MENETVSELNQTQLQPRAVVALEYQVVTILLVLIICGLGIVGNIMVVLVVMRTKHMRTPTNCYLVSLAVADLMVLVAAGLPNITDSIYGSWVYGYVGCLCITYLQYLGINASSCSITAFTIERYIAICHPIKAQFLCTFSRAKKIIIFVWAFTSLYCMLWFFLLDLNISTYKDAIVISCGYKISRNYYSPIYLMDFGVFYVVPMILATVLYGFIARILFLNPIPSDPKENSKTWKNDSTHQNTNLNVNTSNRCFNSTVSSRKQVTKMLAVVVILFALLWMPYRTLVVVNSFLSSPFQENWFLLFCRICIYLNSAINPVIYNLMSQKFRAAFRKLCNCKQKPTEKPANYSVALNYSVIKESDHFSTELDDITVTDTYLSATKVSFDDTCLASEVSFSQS
Progesterone receptor (Homo sapiens), sequence (P06401 whole entry, looked up): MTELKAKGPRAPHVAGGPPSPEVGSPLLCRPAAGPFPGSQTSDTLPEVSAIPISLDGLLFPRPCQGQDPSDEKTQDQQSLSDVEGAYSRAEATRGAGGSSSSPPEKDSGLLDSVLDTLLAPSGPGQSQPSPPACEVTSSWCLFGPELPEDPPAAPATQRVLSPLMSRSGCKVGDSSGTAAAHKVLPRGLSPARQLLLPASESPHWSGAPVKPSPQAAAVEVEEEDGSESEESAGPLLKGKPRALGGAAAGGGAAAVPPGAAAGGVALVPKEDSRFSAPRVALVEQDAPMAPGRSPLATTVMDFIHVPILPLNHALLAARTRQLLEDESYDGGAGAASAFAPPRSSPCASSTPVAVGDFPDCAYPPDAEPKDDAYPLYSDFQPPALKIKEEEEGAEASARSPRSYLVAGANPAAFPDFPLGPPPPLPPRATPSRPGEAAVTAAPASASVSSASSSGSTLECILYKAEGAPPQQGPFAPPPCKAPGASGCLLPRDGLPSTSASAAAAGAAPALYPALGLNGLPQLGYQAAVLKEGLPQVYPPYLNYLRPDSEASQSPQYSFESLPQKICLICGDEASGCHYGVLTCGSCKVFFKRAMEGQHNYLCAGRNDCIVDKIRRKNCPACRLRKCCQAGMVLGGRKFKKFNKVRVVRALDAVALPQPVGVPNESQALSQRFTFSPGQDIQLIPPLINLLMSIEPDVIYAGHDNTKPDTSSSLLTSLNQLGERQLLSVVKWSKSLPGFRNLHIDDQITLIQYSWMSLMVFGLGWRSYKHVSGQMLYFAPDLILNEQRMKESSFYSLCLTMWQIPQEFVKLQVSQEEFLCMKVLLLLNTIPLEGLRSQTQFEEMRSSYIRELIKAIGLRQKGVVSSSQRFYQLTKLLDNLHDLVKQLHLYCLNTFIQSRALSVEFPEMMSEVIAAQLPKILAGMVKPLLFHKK
Cytochrome P450 2C19 (Homo sapiens), sequence (P33261 whole entry, looked up): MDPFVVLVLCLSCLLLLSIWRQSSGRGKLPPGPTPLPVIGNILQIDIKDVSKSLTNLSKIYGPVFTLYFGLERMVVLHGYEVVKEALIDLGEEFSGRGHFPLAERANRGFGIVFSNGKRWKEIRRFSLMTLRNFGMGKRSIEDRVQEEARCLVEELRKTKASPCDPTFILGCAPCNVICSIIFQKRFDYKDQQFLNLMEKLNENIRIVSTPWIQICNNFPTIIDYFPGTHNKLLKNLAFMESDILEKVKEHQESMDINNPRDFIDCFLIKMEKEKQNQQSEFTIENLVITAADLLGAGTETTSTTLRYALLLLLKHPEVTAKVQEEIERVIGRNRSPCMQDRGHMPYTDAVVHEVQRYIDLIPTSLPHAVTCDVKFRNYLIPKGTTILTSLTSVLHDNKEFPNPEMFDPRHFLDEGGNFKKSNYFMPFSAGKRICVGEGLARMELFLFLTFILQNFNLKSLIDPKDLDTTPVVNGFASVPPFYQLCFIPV
Nuclear receptor subfamily 1 group I member 2 (Rattus norvegicus), sequence (Q9R1A7 whole entry, looked up): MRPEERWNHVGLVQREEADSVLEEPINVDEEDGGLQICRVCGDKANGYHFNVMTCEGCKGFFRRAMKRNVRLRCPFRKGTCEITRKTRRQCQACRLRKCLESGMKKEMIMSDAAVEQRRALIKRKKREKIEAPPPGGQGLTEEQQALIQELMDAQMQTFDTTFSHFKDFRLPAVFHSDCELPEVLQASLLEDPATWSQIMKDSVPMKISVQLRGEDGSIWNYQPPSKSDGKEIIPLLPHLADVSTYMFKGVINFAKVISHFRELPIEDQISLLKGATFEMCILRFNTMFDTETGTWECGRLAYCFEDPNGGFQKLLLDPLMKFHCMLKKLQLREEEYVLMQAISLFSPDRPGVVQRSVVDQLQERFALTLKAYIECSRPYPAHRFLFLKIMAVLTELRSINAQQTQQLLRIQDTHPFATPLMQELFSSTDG

Consider `Cc1ccc(-n2[nH]c(C)c(N=Nc3cccc(-c4cccc(C(=O)O)c4)c3O)c2=O)cc1C`, for which the result in assay [1] was inactive. The Potency is 18.8 µM (active) in [2] and 26.6 µM (active) in assay [9]. Further, the Potency entry in assay [3], in [4], in assay [5], in [6], in assay [7] and in assay [8] was “inactive” each time. Besides, the Potency result in [10], in assay [11] and in assay [12] was “inactive” throughout.
Take `CS(C)(=O)=O`: the compound was classed as inactive in [1]. For the same compound, the Potency entry in [13], in [14], in assay [3], in [4], in [5] and in [6] was “inactive” in each case. For the same compound, the Potency result in [7], in assay [15], in assay [8], in assay [9], in [10] and in [16] was “inactive” in each case. Moreover, the Potency result in assay [11], in assay [17] and in assay [12] was “inactive” throughout.
Take `CCOC(=O)[C@@](C)(N)Cc1ccc(O)c(O)c1`: the compound was classed as inactive in [1]. Further, the Potency entry in [2], in assay [3], in [4], in [5], in assay [6] and in assay [7] was “inactive” each time. Further, the Potency entry in [15], in assay [8], in [10], in assay [16], in assay [11] and in assay [19] was “inactive” each time. Besides, the Potency result in assay [20] is “inactive”. In addition, the max activation in [18] is -0.299%. The Potency in [17] was 8.71 µM (active).
With `S=C(SSSSSSC(=S)N1CCCCC1)N1CCCCC1`, the activation in assay [1] is 0.512% [at 19 µM]; in assay [5], 10.4% [at 15.8 µM]; in assay [7], 4.08% [at 11.8 µM]; in assay [11] it was 19.2% [at 19 µM]. Besides, the Potency is 13.4 µM (active) in assay [2] and 7.56 µM (active) in assay [9]. Moreover, the viability change, negative = cytotoxic in assay [3] was 17.4% [at 15.8 µM]. Besides, the figures for the activity change, negative = cytotoxicity in assay [4], in assay [15] and in assay [16] were -0.13% [at 15.8 µM], 0.702% [at 19 µM] and 7.87% [at 19 µM], respectively. Also, the caspase activation in assay [8] is 0.0321% [at 19 µM]. The caspase-3/7 activation in assay [10] is 1.75% [at 19 µM]. The activity change, negative = inhibition in assay [17] is -19.3% [at 23.6 µM].
As to `CCC(C)(C)c1cc(O)c(C(C)(C)CC)cc1O`, the call in assay [1] was inactive. Further, the Potency result in [2], in assay [3], in [4], in assay [7], in [15] and in assay [8] was “inactive” each time. The Potency result in assay [10] and in assay [17] was “inactive” in each case. Moreover, the Potency in [11] was 30.6 µM (active); in [12], 31.7 µM (active).
For `O=C(Nc1ccc(Cl)c(Cl)c1)c1cc(Cl)cc(Cl)c1O`, the result in assay [1] was inactive. Moreover, the Potency in assay [2] is 4.86 µM (active); in assay [3], 19.5 µM (active); in assay [4] it was 6.92 µM (active); in assay [15] it was 4.86 µM (active); in assay [9] it was 7.7 µM (active); in [11], 10.9 µM (active). Moreover, the Potency entry in assay [7], in [8] and in [10] was “inactive” each time.
Take `CCN(CC)CCOC(=O)C1(C2CCCCC2)CCCCC1`: in [1], the outcome was inactive. The Potency entry in [2], in assay [5], in [6], in assay [7] and in [12] was “inactive” throughout. In addition, in [11], the Potency was 8.41 µM (active).
`C=C/C=C/C=C/CCCCC`: the results for the activation in assay [1], in [5] and in [11] were -1.1% [at 19 µM], -2.28% [at 15.8 µM] and 9.15% [at 19 µM], respectively. Besides, the activity change, negative = cytotoxicity was 13.8% [at 18.9 µM] in [13]; -2.82% [at 19 µM] in assay [14]; -1.35% [at 15.8 µM] in assay [4]; 3.3% [at 19 µM] in [15]; -1.73% [at 19 µM] in assay [9]; -1.07% [at 19 µM] in assay [16]. For the same compound, in [3], the viability change, negative = cytotoxic was -6.86% [at 15.8 µM]. Also, in assay [8], the caspase activation was -0.0295% [at 19 µM]. Also, the caspase-3/7 activation in assay [10] was 0.387% [at 19 µM]. Moreover, in assay [17], the activity change, negative = inhibition was -25.6% [at 23.6 µM].
Turning to `CCCCCCCC/C=C\CCCCCCCC(=O)OCCOC(=O)CCCCCCC/C=C\CCCCCCCC`, the compound was classed as inactive in [1]. The Potency entry in assay [13], in assay [14], in [3], in [4], in assay [5] and in [15] was “inactive” each time. Further, the Potency entry in [8], in assay [9], in assay [10] and in assay [16] was “inactive” each time. For the same compound, the figures for the Potency in [11], in [17] and in assay [12] were 71.2 µM (active), 46.5 µM (active) and 46.5 µM (active), respectively.

Source of the values: PubChem BioAssay (Tox21).
